The structures appear in SMILES notation. The campaign covered roughly 17,000 compounds. About 220 (1.3%) were called active.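 How the source made its calls: active means spot fluorescence over background significantly raised, with a chance value under 7% in all four replicate spots of the compound; inactive means the rest.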 The full list was thinned out, with actives kept by preference.

In this experiment the target is Nuclear factor NF-kappa-B p105 subunit (Homo sapiens) (UniProt P19838). Put plainly: binders of NF-kB p50 subunit, primary screen, biochemical, small molecule microarray, anti-His fluorescence (AID 624139).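 Further: probe protein is his-tagged human p50 processed subunit at 1 µg/ml.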 The settings on record: anti-His fluorescence binding.
Sequence of Nuclear factor NF-kappa-B p105 subunit (Homo sapiens) (P19838 1-433 limits assumed): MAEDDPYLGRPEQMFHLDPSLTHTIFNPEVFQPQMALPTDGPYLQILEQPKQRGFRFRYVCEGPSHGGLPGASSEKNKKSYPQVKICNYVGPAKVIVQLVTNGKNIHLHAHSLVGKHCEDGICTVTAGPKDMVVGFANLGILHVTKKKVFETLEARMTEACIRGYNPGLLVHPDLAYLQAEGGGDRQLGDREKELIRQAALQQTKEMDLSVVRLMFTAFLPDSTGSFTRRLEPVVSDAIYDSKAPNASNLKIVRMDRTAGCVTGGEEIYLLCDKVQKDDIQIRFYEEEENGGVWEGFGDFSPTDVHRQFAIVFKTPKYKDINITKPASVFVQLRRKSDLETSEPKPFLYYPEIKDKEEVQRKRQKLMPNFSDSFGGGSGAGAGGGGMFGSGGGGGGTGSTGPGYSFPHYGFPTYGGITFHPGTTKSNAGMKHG
For the compound `CN(C)c1nc(Nc2nc3ccccc3[nH]2)nc(N(C)C)n1`, the compound was classed as inactive.

As to `CC(C)NC(=O)N(C)C[C@H]1OCCCC[C@H](C)Oc2ccc(NC(=O)CCC(F)(F)F)cc2C(=O)N([C@@H](C)CO)C[C@@H]1C`, the compound was called inactive.

For the compound `Cc1noc(C)c1S(=O)(=O)N(C)C[C@H]1OCCCC[C@@H](C)Oc2ccc(NC(=O)CCCN(C)C)cc2C(=O)N([C@H](C)CO)C[C@@H]1C`, the compound was classed as inactive.

With `C[C@@H]1CCCCO[C@@H](CN(C)C(=O)CCC(F)(F)F)[C@@H](C)CN([C@H](C)CO)C(=O)c2cc(NC(=O)CCC(F)(F)F)ccc2O1`, the compound was classed as inactive.

Turning to `C[C@H]1CN([C@@H](C)CO)C(=O)CCCn2nncc2CO[C@@H]1CN(C)Cc1ccc(Oc2ccccc2)cc1`, the call was inactive.

As to `COC(=O)C1=C[C@@H](O)[C@@H](O)[C@H](O[C@@H]2O[C@H](CO)[C@@H](O)[C@H](O)[C@H]2OC(=O)/C=C/c2ccccc2)C1`, the call was inactive.

As to `O=C1c2ccccc2C(=O)N1CCCn1c2ccccc2c2nc3ccc([N+](=O)[O-])cc3cc21`, the compound was classed as inactive.

Turning to `CNC[C@H]1Oc2ccc(NC(=O)Nc3ccc(F)cc3)cc2C(=O)N([C@@H](C)CO)C[C@@H]1C`, the compound was called inactive.

In the case of `CC(C)NC(=O)N(C)C[C@H]1OCCCC[C@H](C)Oc2ccc(NC(=O)CCCN(C)C)cc2C(=O)N([C@@H](C)CO)C[C@H]1C`, the compound was called inactive.

For the compound `C[C@H](CO)N1C[C@H](C)[C@@H](CN(C)S(=O)(=O)c2cn(C)cn2)Oc2c(NC(=O)C3CC3)cccc2C1=O`, the call was inactive.

`C=CC[C@]1(C(=O)NCC(O)CO)N=C(c2ccc(OCCCO)cc2)O[C@H]1c1ccccc1` (some centres undefined): the result was inactive.

As to `COc1ccc(C#Cc2ccc3c(c2)[C@]2(C(=O)N3)[C@H](C(=O)N3CCc4cc(OC)c(OC)cc4C3)[C@H]3C(=O)O[C@H](c4ccccc4)[C@H](c4ccccc4)N3[C@@H]2c2ccc(O)cc2)cc1`, the result was active.

For `Cc1noc(C)c1NC(=O)Nc1ccc2c(c1)CC(=O)N([C@H](C)CO)C[C@H](C)[C@H](CN(C)C(=O)NC(C)C)O2`, the compound was classed as inactive.

For `COc1cc(/C=C/C(=O)NCCc2ccc(O)cc2)ccc1O`, the compound was classed as inactive.

For the compound `O=C(C1=C[C@H](c2coc3ccccc3c2=O)C[C@H](OCc2ccc(CO)cc2)O1)N1CCOCC1`, the compound was called inactive.

Regarding `C[C@@H]1CCCCO[C@H](CN(C)C(=O)NC2CCCCC2)[C@H](C)CN([C@@H](C)CO)C(=O)c2cc(NC(=O)C3CCCCC3)ccc2O1`, the compound was classed as active.

Regarding `C[C@H]1CN([C@@H](C)CO)C(=O)Cc2cc(NS(C)(=O)=O)ccc2O[C@@H]1CN(C)S(=O)(=O)c1cccs1`, the compound was called inactive.

`COc1ccc(C#Cc2ccc3c(c2)[C@]2(C(=O)N3)[C@H](c3ccccc3OCCO)N3[C@H](c4ccccc4)[C@H](c4ccccc4)OC(=O)[C@H]3[C@@H]2C(=O)N2CCCCCCC2)cc1`: the call was active.

On to `C[C@H](CO)N1C[C@H](C)[C@@H](CN(C)C(=O)Nc2ccccc2)Oc2ccc(NC(=O)C3CC3)cc2CC1=O`, for which the call was inactive.

As for `C[C@@H]1CN([C@H](C)CO)C(=O)c2cccc(NS(=O)(=O)c3ccc(Cl)cc3)c2O[C@@H]1CN(C)C(=O)Nc1cccc2ccccc12`, the compound was called inactive.

Regarding `C[C@H](CO)N1C[C@H](C)[C@H](CN(C)S(=O)(=O)c2cn(C)cn2)Oc2c(NC(=O)C3CCOCC3)cccc2C1=O`, the result was inactive.

`Cc1noc(C)c1S(=O)(=O)N(C)C[C@H]1Oc2ccc(NC(=O)Nc3cccc4ccccc34)cc2CC(=O)N([C@@H](C)CO)C[C@H]1C`: the result was inactive.

On to `CNC[C@@H]1Oc2c(NS(C)(=O)=O)cccc2C(=O)N([C@@H](C)CO)C[C@H]1C`, for which the outcome was inactive.

For `C[C@H](CO)N1C[C@H](C)[C@H](CN(C)C(=O)Nc2ccccc2C(F)(F)F)OCc2cn(nn2)CCCC1=O`, the call was inactive.

Regarding `Cc1ccc(NC(=O)c2ccc(NCc3cccnc3)c([N+](=O)[O-])c2)cc1`, the compound was called inactive.

Consider `C[C@@H]1CN([C@@H](C)CO)C(=O)c2cc(NC(=O)C3CCCCC3)ccc2O[C@@H](C)CCCCO[C@@H]1CN(C)C(=O)Nc1ccccc1`, for which the outcome was inactive.

For the compound `C[C@H](CO)N1C[C@H](C)[C@@H](CN(C)S(=O)(=O)c2cn(C)cn2)Oc2ccc(N(C)C)cc2CC1=O`, the compound was classed as inactive.

With `Cc1ccc(S(=O)(=O)NCC(=O)N2CCN(c3ccccn3)CC2)cc1`, the call was inactive.

On to `CO[C@H]1O[C@H](CO)[C@@H](OC(=O)Nc2ccccc2)[C@H](OC(=O)Nc2ccc3c(c2)OCO3)[C@H]1OC(=O)Nc1ccc2c(c1)OCO2`, for which the outcome was inactive.

With `C[C@@H]1CN([C@H](C)CO)C(=O)c2cccc(NS(=O)(=O)c3cn(C)cn3)c2O[C@H]1CN(C)S(=O)(=O)c1ccc(Cl)cc1`, the result was inactive.

As to `NC(=O)CSc1nnc(-c2ccccc2F)n1-c1ccccc1`, the compound was called inactive.

With `C[C@@H]1CN([C@H](C)CO)C(=O)c2cc(NC(=O)C3CC3)ccc2O[C@@H]1CN(C)C`, the compound was classed as inactive.

For the compound `C[C@@H]1CN([C@H](C)CO)C(=O)c2cccc(NC(=O)Nc3ccccc3)c2O[C@@H]1CN(C)C(=O)NC1CCCCC1`, the result was inactive.

Take `C[C@@H]1CN([C@H](C)CO)C(=O)Cc2cc(NC(=O)CCCN(C)C)ccc2O[C@@H]1CN(C)S(=O)(=O)c1cccs1`: the compound was classed as inactive.

Regarding `C[C@H](CO)N1C[C@H](C)[C@@H](CN(C)C(=O)C2CCCCC2)OCCCC[C@H](C)Oc2ccc(N(C)C)cc2C1=O`, the result was inactive.

For the compound `C[C@H]1CN([C@@H](C)CO)C(=O)c2cccc(NC(=O)Nc3ccc(C(F)(F)F)cc3)c2O[C@H]1CN(C)C(=O)NC1CCCCC1`, the outcome was active.

On to `C[C@@H]1CN([C@H](C)CO)C(=O)CCCn2cc(nn2)CO[C@H]1CN(C)C(=O)Nc1ccc(N2CCCCC2)cc1`, for which the result was inactive.

`C[C@@H]1CN([C@@H](C)CO)C(=O)CCCn2cc(nn2)CO[C@H]1CN(C)S(=O)(=O)c1ccc(-n2cccn2)cc1`: the outcome was inactive.

As to `C[C@@H]1CCCCO[C@H](CN(C)C)[C@@H](C)CN([C@H](C)CO)C(=O)c2cc(N(C)C)ccc2O1`, the result was inactive.

Consider `C[C@@H]1CCCCO[C@H](CN(C)C(=O)Nc2cccc3ccccc23)[C@@H](C)CN([C@H](C)CO)C(=O)c2cc(NS(=O)(=O)c3cccs3)ccc2O1`, for which the compound was called inactive.

Turning to `C[C@@H]1CN([C@@H](C)CO)C(=O)c2cc(NS(C)(=O)=O)ccc2O[C@@H](C)CCCCO[C@@H]1CN(C)S(=O)(=O)c1cn(C)cn1`, the compound was called inactive.

As to `COc1ccc(NC(=O)O[C@H]2[C@H](OC(=O)Nc3ccc4c(c3)OCO4)[C@@H](OC(=O)Nc3ccc4c(c3)OCO4)[C@@H](OC)O[C@@H]2CO)cc1`, the compound was called inactive.

For the compound `C[C@@H]1CN([C@H](C)CO)C(=O)Cc2cc(NS(=O)(=O)c3cccs3)ccc2O[C@H]1CN(C)C(=O)Nc1ccc2c(c1)OCO2`, the compound was classed as inactive.

As for `COc1ccc(NC(=O)N(C)C[C@@H]2OCCCC[C@@H](C)Oc3ccc(N(C)C)cc3C(=O)N([C@H](C)CO)C[C@@H]2C)cc1`, the compound was called inactive.

On to `C[C@@H]1CN([C@@H](C)CO)C(=O)c2cccc(NC(=O)c3nc4ccccc4s3)c2O[C@H]1CN(C)S(=O)(=O)c1cccs1`, for which the result was inactive.

With `Cc1ccc(S(=O)(=O)N(C)CC(=O)Nc2cccc(C(F)(F)F)c2)cc1`, the call was inactive.

Regarding `COc1ccc(CN(C)C[C@@H]2Oc3ccc(NC(=O)c4ccncc4)cc3CC(=O)N([C@H](C)CO)C[C@H]2C)cc1`, the compound was called inactive.

Turning to `C=C(CC/C=C(\C)C(=O)O)C1(O)CC=C(C)CC1` (centres undefined), the compound was classed as inactive.

Regarding `Cc1noc(C)c1S(=O)(=O)Nc1ccc2c(c1)C(=O)N([C@H](C)CO)C[C@H](C)[C@H](CN(C)C(=O)CCC(F)(F)F)OCCCC[C@H](C)O2`, the call was active.

For the compound `C[C@H](CO)N1C[C@H](C)[C@H](CN(C)Cc2ccncc2)Oc2ccc(NC(=O)Nc3ccc(F)cc3)cc2C1=O`, the result was inactive.

Regarding `C[C@H](CO)N1C[C@H](C)[C@@H](CN(C)C(=O)Nc2cccc3ccccc23)Oc2c(NS(=O)(=O)c3ccccc3)cccc2C1=O`, the compound was called inactive.

In the case of `C[C@@H]1CN([C@@H](C)CO)C(=O)CCCn2nncc2CO[C@H]1CN(C)Cc1ccc(C(F)(F)F)cc1`, the result was inactive.

As for `C[C@H](CO)N1C[C@H](C)[C@H](CN(C)C(=O)NC2CCCCC2)Oc2ccc(NC(=O)c3ccncc3)cc2CC1=O`, the compound was called inactive.

On to `C[C@@H]1CN([C@H](C)CO)C(=O)Cc2cc(NC(=O)Cc3ccccc3)ccc2O[C@H]1CN(C)S(=O)(=O)c1cccs1`, for which the call was inactive.

`CC(C)NC(=O)Nc1cccc2c1O[C@H](CN(C)Cc1ccccc1)[C@H](C)CN([C@H](C)CO)C2=O`: the compound was called inactive.

As to `N#Cc1c(SCC(=O)Nc2ccccc2)ncc2cc3ccccc3nc12`, the outcome was inactive.

Take `Cc1ccc(N(C(=O)COc2ccccc2[N+](=O)[O-])C2C=CS(=O)(=O)C2)cc1` (centres undefined): the call was inactive.

For the compound `C[C@@H]1CN([C@@H](C)CO)C(=O)c2cc(NS(=O)(=O)c3cn(C)cn3)ccc2O[C@@H](C)CCCCO[C@H]1CN(C)S(=O)(=O)c1cn(C)cn1`, the outcome was inactive.

As for `C[C@H]1CCCCO[C@@H](CN(C)C(=O)Nc2ccccc2)[C@@H](C)CN([C@@H](C)CO)C(=O)c2cc(NC(=O)CCC(F)(F)F)ccc2O1`, the compound was classed as inactive.

For `C[C@H]1CCCCO[C@H](CN(C)C)[C@@H](C)CN([C@@H](C)CO)C(=O)c2cc(NC(=O)CCCN(C)C)ccc2O1`, the compound was called inactive.

With `Cc1noc(C)c1S(=O)(=O)Nc1ccc2c(c1)C(=O)N([C@@H](C)CO)C[C@@H](C)[C@H](CN(C)C(=O)NC(C)C)OCCCC[C@@H](C)O2`, the outcome was active.

For `C[C@@H]1CCCCO[C@H](CN(C)C(=O)CCCN(C)C)[C@H](C)CN([C@@H](C)CO)C(=O)c2cc(NS(=O)(=O)c3ccccc3)ccc2O1`, the outcome was inactive.

Regarding `O=C(c1ccc(F)cc1)C1CCN(CCCCc2ccccc2)CC1`, the compound was called inactive.

Regarding `C[C@@H]1CN([C@H](C)CO)C(=O)Cc2cc(NC(=O)C3CC3)ccc2O[C@H]1CN(C)Cc1ccc(Cl)c(Cl)c1`, the result was active.

In the case of `C[C@H]1CCCCO[C@@H](CN(C)Cc2ccncc2)[C@@H](C)CN([C@@H](C)CO)C(=O)c2cc(NC(=O)Nc3ccc(F)cc3)ccc2O1`, the result was inactive.

Consider `Cc1noc(C)c1S(=O)(=O)Nc1ccc2c(c1)C(=O)N([C@H](C)CO)C[C@@H](C)[C@H](CN(C)C(=O)NC(C)C)OCCCC[C@@H](C)O2`, for which the compound was called inactive.

For `COCCOC(=O)N1C(=O)[C@@]2(c3cc(C#CCC(C(=O)OC)C(=O)OC)ccc31)[C@H](c1ccc(OCCO)cc1)N1[C@H](c3ccccc3)[C@H](c3ccccc3)OC(=O)[C@H]1[C@@H]2C(=O)NC[C@H](O)c1ccccc1`, the compound was classed as inactive.

As for `C[C@@H]1CCCCO[C@H](CN(C)C(=O)CCCN(C)C)[C@@H](C)CN([C@@H](C)CO)C(=O)c2cc(NC(=O)c3ccncc3)ccc2O1`, the result was inactive.

`C[C@@H]1CCCCO[C@@H](CN(C)C(=O)Nc2ccc(F)cc2)[C@H](C)CN([C@@H](C)CO)C(=O)c2cc(NS(=O)(=O)c3ccccc3)ccc2O1`: the call was inactive.

Values taken from PubChem BioAssay AID624139 (Broad Institute, 2012).
